# Values without a mark were called inactive.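 The calls were made as follows: active = AUC reduced over 20% with Padj below 0.05 in at least 2 of 3 replicates; inactive = otherwise.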
# Test system: Coprococcus comes
# Test: growth AUC relative to DMSO control (median of replicates) (fraction); higher = more growth (less inhibition), active = hit call of the paper
# Details: 20 µM; 24 h
# How it was run: (§1)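 OD600 was recorded every hour for 24 h in anaerobic monocultures of gut bacteria kept at 37 °C in mGAM, seeded at OD600 0.05 and given 20 µM compound in 1% DMSO. The area under each growth curve was scaled to the plate median of solvent-only wells, or to row and column medians for the industrial chemical plate. Before this step, the minimum OD was set to 0. Reported values are medians of three biological replicates run on separate days.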
row,Structure (SMILES),growth AUC
1,CNC(=O)Oc1cc(C)c(N(C)C)c(C)c1,1.01
2,CC(C)(COCc1cccc(Oc2ccccc2)c1)c1ccc(OC(F)(F)Br)cc1,0.961
3,OC(c1ccc(Cl)cc1)(c1cncnc1)c1ccccc1Cl (stereo not drawn),0.987
4,CCCSP(=O)(OCC)Oc1ccc(Br)cc1Cl (stereo not drawn),1.01
5,CCOP(=S)(OCC)SCSc1ccc(Cl)cc1,0.975

# Test system: Escherichia coli ED1a
# Test: as above
# Details: 20 µM; 24 h
# How it was run: as §1
row,Structure (SMILES),growth AUC
1,CC1(C)C(C=C(Cl)Cl)C1C(=O)OC(C#N)c1ccc(F)c(Oc2ccccc2)c1 (mixture of isomers),0.956
2,c1ccc2c(c1)cc1ccc3cccc4ccc2c1c34,1.02
3,CCc1cccc(C)c1N(C(=O)CCl)C(C)COC (stereo not drawn),1.02
4,CO/C=C(/C(=O)OC)c1ccccc1Oc1cc(Oc2ccccc2C#N)ncn1,0.991
5,O=C(NCCc1ncc(C(F)(F)F)cc1Cl)c1ccccc1C(F)(F)F,1.01
6,CC(=O)CC(c1ccc(Cl)cc1)c1c(O)c2ccccc2oc1=O (stereo not drawn),0.952
7,CCOP(=S)(OCC)Oc1ccc(S(C)=O)cc1 (stereo not drawn),1
8,CCOP(=O)(NC(C)C)Oc1ccc(S(C)(=O)=O)c(C)c1 (stereo not drawn),1.03
9,Clc1cccc(C(Cl)(Cl)Cl)n1,0.974
10,COP(=O)(OC)Oc1ccc(S(C)(=O)=O)c(C)c1,1
11,Clc1ccc(C(c2ccc(Cl)cc2)C(Cl)(Cl)Cl)cc1,0.963
12,O=c1oc2ccccc2c(O)c1C(CC(O)c1ccc(-c2ccc(Br)cc2)cc1)c1ccccc1 (stereo not drawn),1
13,C[Si](Cn1cncn1)(c1ccc(F)cc1)c1ccc(F)cc1,0.982
14,CCCCN(CC)c1c([N+](=O)[O-])cc(C(F)(F)F)cc1[N+](=O)[O-],0.994
15,Cc1cc(Cl)ccc1OCC(=O)O,1.02
16,O=C1c2ccccc2C(=O)N1SC(Cl)(Cl)Cl,0.996
17,CCCCOCN(C(=O)CCl)c1c(CC)cccc1CC,1.02
18,CN(C)C(CSC(N)=O)CSC(N)=O.Cl,1.03
19,O=NN(CCO)CCO,0.994
20,O=C(O)C(Cl)Cl,1.01

row,Structure (SMILES),growth AUC
1,C1CCC(NC2CCCCC2)CC1.O=NO,0.991
2,Oc1ccc(Cl)cc1Cc1cc(Cl)ccc1O,0.793 (active)
3,Clc1cc(Cl)c(Cl)c(Cl)c1,0.961
4,CNC(=O)/C(=N/OC)c1ccccc1Oc1ccccc1,1
5,COC(=O)c1ccccc1CS(=O)(=O)NC(=O)Nc1nc(OC)cc(OC)n1,0.974
6,CNC(=O)O/N=C(\SC)C(=O)N(C)C,0.985
7,O=[N+]([O-])c1ccc(Oc2ccc(Cl)cc2Cl)cc1,0.99
8,CCCCOC(=O)c1ccccc1C(=O)OCCCC,1
9,O=C(NC(=O)c1c(F)cccc1F)Nc1ccc(Cl)cc1,0.993
10,COP(=S)(OC)Oc1ccc(S(C)=O)c(C)c1 (stereo not drawn),0.975
11,COP(=O)(OC)Oc1ccc(SC)c(C)c1,1
12,C=CC(N)=O,0.972
13,CCOC(=O)Nc1cccc(OC(=O)Nc2ccccc2)c1,1.01
14,C=CCC1=C(C)C(OC(=O)[C@@H]2[C@@H](C=C(C)C)C2(C)C)CC1=O (stereo partly drawn),1.01
15,CNC(=O)Oc1cc(C)c(N(C)C)c(C)c1,0.982
16,CC(C)(COCc1cccc(Oc2ccccc2)c1)c1ccc(OC(F)(F)Br)cc1,0.999
17,OC(c1ccc(Cl)cc1)(c1cncnc1)c1ccccc1Cl (stereo not drawn),0.991
18,CCCSP(=O)(OCC)Oc1ccc(Br)cc1Cl (stereo not drawn),1.01
19,CCOP(=S)(OCC)SCSc1ccc(Cl)cc1,0.986

# Test system: Escherichia coli IAI1
# Test: as above
# Details: 20 µM; 24 h
# How it was run: as §1
row,Structure (SMILES),growth AUC
1,CC1(C)C(C=C(Cl)Cl)C1C(=O)OC(C#N)c1ccc(F)c(Oc2ccccc2)c1 (mixture of isomers),0.991
2,c1ccc2c(c1)cc1ccc3cccc4ccc2c1c34,1
3,CCc1cccc(C)c1N(C(=O)CCl)C(C)COC (stereo not drawn),0.983
4,CO/C=C(/C(=O)OC)c1ccccc1Oc1cc(Oc2ccccc2C#N)ncn1,0.976
5,O=C(NCCc1ncc(C(F)(F)F)cc1Cl)c1ccccc1C(F)(F)F,0.988
6,CC(=O)CC(c1ccc(Cl)cc1)c1c(O)c2ccccc2oc1=O (stereo not drawn),1.02
7,CCOP(=S)(OCC)Oc1ccc(S(C)=O)cc1 (stereo not drawn),1.01
8,CCOP(=O)(NC(C)C)Oc1ccc(S(C)(=O)=O)c(C)c1 (stereo not drawn),1.02
9,Clc1cccc(C(Cl)(Cl)Cl)n1,0.976
10,COP(=O)(OC)Oc1ccc(S(C)(=O)=O)c(C)c1,0.983
11,Clc1ccc(C(c2ccc(Cl)cc2)C(Cl)(Cl)Cl)cc1,0.979
12,O=c1oc2ccccc2c(O)c1C(CC(O)c1ccc(-c2ccc(Br)cc2)cc1)c1ccccc1 (stereo not drawn),0.97
13,C[Si](Cn1cncn1)(c1ccc(F)cc1)c1ccc(F)cc1,0.946
14,CCCCN(CC)c1c([N+](=O)[O-])cc(C(F)(F)F)cc1[N+](=O)[O-],1
15,Cc1cc(Cl)ccc1OCC(=O)O,1
16,O=C1c2ccccc2C(=O)N1SC(Cl)(Cl)Cl,1.02
17,CCCCOCN(C(=O)CCl)c1c(CC)cccc1CC,1.04
18,CN(C)C(CSC(N)=O)CSC(N)=O.Cl,1.04
19,O=NN(CCO)CCO,1
20,O=C(O)C(Cl)Cl,0.966

row,Structure (SMILES),growth AUC
1,C1CCC(NC2CCCCC2)CC1.O=NO,0.95
2,Oc1ccc(Cl)cc1Cc1cc(Cl)ccc1O,0.684 (active)
3,Clc1cc(Cl)c(Cl)c(Cl)c1,0.982
4,CNC(=O)/C(=N/OC)c1ccccc1Oc1ccccc1,0.997
5,COC(=O)c1ccccc1CS(=O)(=O)NC(=O)Nc1nc(OC)cc(OC)n1,0.978
6,CNC(=O)O/N=C(\SC)C(=O)N(C)C,0.987
7,O=[N+]([O-])c1ccc(Oc2ccc(Cl)cc2Cl)cc1,0.983
8,CCCCOC(=O)c1ccccc1C(=O)OCCCC,0.962
9,O=C(NC(=O)c1c(F)cccc1F)Nc1ccc(Cl)cc1,1
10,COP(=S)(OC)Oc1ccc(S(C)=O)c(C)c1 (stereo not drawn),1.04
11,COP(=O)(OC)Oc1ccc(SC)c(C)c1,1.02
12,C=CC(N)=O,1
13,CCOC(=O)Nc1cccc(OC(=O)Nc2ccccc2)c1,1.03
14,C=CCC1=C(C)C(OC(=O)[C@@H]2[C@@H](C=C(C)C)C2(C)C)CC1=O (stereo partly drawn),0.988
15,CNC(=O)Oc1cc(C)c(N(C)C)c(C)c1,0.978
16,CC(C)(COCc1cccc(Oc2ccccc2)c1)c1ccc(OC(F)(F)Br)cc1,0.995
17,OC(c1ccc(Cl)cc1)(c1cncnc1)c1ccccc1Cl (stereo not drawn),0.973
18,CCCSP(=O)(OCC)Oc1ccc(Br)cc1Cl (stereo not drawn),1.04
19,CCOP(=S)(OCC)SCSc1ccc(Cl)cc1,0.964
